24 molecules from PubChem BioAssay AID720533 (National Center for Advancing Translational Sciences (NCATS), 2013) can be followed below.

Several values for one entry are separate records, joined by “and”; a condition that tells them apart may be missing. Equal values may be shown once. The campaign covered roughly 18,000 compounds. About 750 (4.2%) were called active. About 13% were inconclusive and are not listed. Calls come from the whole dose curve; tested in HEK293 cells. This excerpt belongs to a sample that is enriched for actives. A structure can be active in one record and inactive in another.
% is set by controls: 0 for no effect and ±100 for the full control effect; potency is the fitted concentration of half-maximal effect.

This test can be described thus: qHTS for Inhibitors of binding or entry into cells for Lassa Virus. The conditions noted are these: Lassa virus pseudotyped entry inhibition, cell-based qHTS; series mostly up to 49.2 µM; activity change, negative = inhibition: at the top concentration. Background: In qHTS, concentration-response curves come from the screen itself.
`O=c1c(CN2CCOc3ccc(CN4CCC(Oc5cccnc5)CC4)cc3C2)coc2ccccc12`: the “activity change, negative = inhibition” value is -25.2% (inactive). Regarding `CC(C)C[C@@H](CC(=O)N[C@@H](CCC(=O)O)CC(=O)O)NC(=O)[C@@H]1CCCC[C@H]1NC(=O)C[C@@H](NC(=O)C[C@H](Cc1c[nH]c2ccccc12)NC(=O)[C@@H]1CCCC[C@H]1N)C(C)C`, the “activity change, negative = inhibition” value is -0.613% (inactive). The same measure, in the same setting: for `COc1ccccc1-c1ccnc(-n2ncc(C(=O)NCCc3ccncc3)c2C)n1` the value was -18.3% (inactive). The same measure, in the same setting: under `CN1CC(O)c2cc(N=NC(N)=O)c(O)cc21` (centres undefined) stands -5.48% (inactive). The same measure, in the same setting: for `O=C1OCCN1C(=O)[C@H]1[C@H](c2ccc(F)cc2)C(c2ccccc2)=NN1c1ccc(Br)cc1` the value was -12.8% (inactive); for `CO[C@@]12[C@@H](COC(N)=O)C3=C(C(=O)C(C)=C(N)C3=O)N1C[C@@H]1N[C@@H]12`, -2.25% (inactive). Take `CC[C@@H]1Cc2cc(O)ccc2C2=C1c1ccc(O)cc1C[C@H]2CC`: the Potency is 20 µM (active). In the case of `CC(=O)OCC(=O)[C@@]1(O)CCC2C3CCC4=CC(=O)CC[C@]4(C)C3C(=O)C[C@]21C` (some centres undefined), the “activity change, negative = inhibition” value was -0.0255% (inactive).

For the molecule `COc1ccc(CNS(=O)(=O)c2cc(Br)ccc2Br)cc1`, the “activity change, negative = inhibition” value is 15.9% (inactive). Still for that read-out and setting: for `Cc1nnc(C(=O)NC(C)(C)c2nc(C(=O)NCc3ccc(F)cc3)c(O)c(=O)n2C)o1` the value was -10.3% (inactive).

Regarding `COC(=O)C12C[C@H](C)C3C(C)C(c4ccccc4C31)N2C(=O)C(F)(F)F` (some centres undefined), the activity change, negative = inhibition is 4.09% [at 8.59 µM] (inactive).

Regarding `Brc1ccc(C2=NCCC(c3ccccc3)O2)cc1` (centres undefined), the “activity change, negative = inhibition” value was -12.7% (inactive). `CCCCCCc1cc2cc(OC)c(OC)cc2c2c(C(=O)OC)c(C(=O)OC)c(C(=O)OC)n12`: the activity change, negative = inhibition is -14.4% [at 8.59 µM] (inactive).

Take `Cc1ccc(S(=O)(=O)N2CCC(=O)N([C@H](COCc3ccccc3)Cc3ccccc3)CC2)cc1`: the “activity change, negative = inhibition” value was -0.656% (inactive). Still for that read-out and setting: for `O=C(OCc1ccccc1)c1ccc(O)cc1` the value was 5.78% (inactive).

Consider `C=CCN1C(=O)[C@]2(OCCC=C[C@H]2C)c2ccccc21`, for which the activity change, negative = inhibition is -16.5% [at 8.59 µM] (inactive). For `CCN1CCN(C(=O)N[C@@H](C(=O)N[C@@H]2C(=O)N3C(C(=O)O)=C(CSc4nnnn4C)CS[C@H]23)c2ccc(O)cc2)C(=O)C1=O`, the activity change, negative = inhibition result was “inactive”.

As to `C[C@@H]1O[C@@H](OC[C@H]2O[C@@H](Oc3cc(O)c4c(c3)O[C@H](c3ccc(O)c(O)c3)CC4=O)[C@H](O)[C@@H](O)[C@@H]2O)[C@H](O)[C@H](O)[C@H]1O`, the “activity change, negative = inhibition” value is -8.36% (inactive). As for `CC(C)[C@@H](OCc1ccccc1)[C@H](C)C=NOC[C@@H](C)[C@H](OCc1ccccc1)C(C)C`, the activity change, negative = inhibition was 8.86% [at 8.59 µM] (inactive).

Regarding `CNCC[C@H](Oc1ccc(C(F)(F)F)cc1)c1ccccc1`, the Potency entry is “inactive and 28.2 µM (active)”.

For the molecule `COC1=C[C@H](C(=O)NCCNC(C)=O)[C@H](C)[C@@H](c2ccccc2)CC1=O`, the “activity change, negative = inhibition” value was -0.439% [at 8.59 µM] (inactive). With `O=C(/C=C/c1cccc(F)c1)NC1CC1`, the “activity change, negative = inhibition” value was 9.73% (inactive).

In the case of `Cc1cccc(CN2CCN(C3CN(Cc4cn(Cc5ccccc5F)nn4)S(=O)(=O)C3)CC2)c1` (centres undefined), the activity change, negative = inhibition result is “inactive”. Take `C=C1/C(=C\C=C2\CCCC3(C)C2CCC3C(C)/C=C/C(O)C2CC2)CC(O)CC1O` (centres undefined): the Potency is 10 µM (active).
